Assay results as given in PubChem BioAssay (NCI).
Where “and” joins values, the source holds several entries; their conditions need not be identical. Identical values can stand only once. The panel holds about 79,000 compounds, 15% with a hit somewhere; the sample as a whole holds those more often. Rule as the data show it: active = growth inhibition above about 70%; inactive = the rest.

How the values were obtained:
[1] = NCI Yeast Anticancer Drug Screen. Data for the rad50 strain (AID 155);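 also: 0% = growth of vehicle-only cultures of the same strain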; conditions: S. cerevisiae rad50 strain growth inhibition, stronger effect = higher value; at 50.0 µM unless noted
Procedure, shortened: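 Genetically altered yeast (DNA repair pathway); compound treatment; growth inhibition vs vehicle ctrl.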

[2] = NCI Yeast Anticancer Drug Screen. Data for the mec2-1 strain (AID 157); conditions: S. cerevisiae mec2-1 strain, stronger effect = higher value; at 50.0 µM unless noted
Procedure, shortened: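 Mutant yeast (mec2-1) grown with compound; growth inhibition relative to vehicle control reported.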

[3] = NCI Yeast Anticancer Drug Screen. Data for the sgs1 mgt1 strain (AID 161);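 also: 0% = growth of cultures given vehicle only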; conditions: S. cerevisiae sgs1 mgt1 strain, stronger effect = higher value; at 50.0 µM unless noted
Procedure, shortened: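 Growth of a repair-deficient yeast mutant was monitored after compound treatment and expressed as inhibition relative to vehicle-treated cultures.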

[4] = NCI Yeast Anticancer Drug Screen. Data for the cln2 rad14 strain (AID 165);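 also: 0% = growth equal to vehicle treated cultures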; conditions: S. cerevisiae cln2 rad14 strain, stronger effect = higher value; at 50.0 µM unless noted
Procedure, shortened: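 Readout is yeast growth inhibition versus vehicle-treated controls, using a strain with cln2 and rad14 alterations exposed to compound.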

[5] = NCI Yeast Anticancer Drug Screen. Data for the bub3 strain (AID 167); conditions: S. cerevisiae bub3 mutant strain, stronger effect = higher value; at 50.0 µM unless noted
Procedure, shortened: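 Yeast carrying a defined mutation is treated with each compound, and growth is compared with that of vehicle-exposed cells to give inhibition.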

[6] = NCI Yeast Anticancer Drug Screen. Data for the mlh1 rad18 strain (AID 175); conditions: S. cerevisiae mlh1 rad18 strain growth inhibition, stronger effect = higher value; at 50.0 µM unless noted
Procedure, shortened: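 Genetically defined yeast (DNA repair-deficient) exposed to compounds; growth inhibition determined relative to vehicle.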

Measured: growth inhibition

COc1cc(/C=C/c2ccc(N(C)C)cc2)oc(=O)c1
inactive: [1] 21.5% | [2] 5.45% | [3] 26.6% | [4] 6.85% | [5] 5.65% | [6] 0.25%

OCC[P+](c1ccccc1)(c1ccccc1)c1ccccc1
inactive: [1] 17.6% | [2] 12.1% | [3] -6.2% | [4] 16.4% | [5] -6.05% | [6] -11.3%

Cc1ccc(NC(=O)ON(C)C)cc1
inactive: [1] -1.65% | [2] 11.7% | [3] 8.25% | [4] -81.5% | [5] -18.9% | [6] -24.2%

CCCCCCCCN(CCCCCCCC)CC(O)c1ccnc2c(Cl)cc(Cl)cc12 (stereo not given)
inactive: [1] 16.5% | [2] 15.2% | [3] 43.2% | [4] 5.7% | [5] 4.85% | [6] 33.3%

CCCCCCCCCCCCCCCCCCc1ccc(O)cc1O
inactive: [1] -2.05% | [2] -2.05% | [3] -15.9% | [4] 12.6% | [5] 1.75% | [6] -5.2%

CCCCNC(=O)/C=C/C(=O)NCCCC
inactive: [1] 11.5% | [2] 1.95% | [3] -0.9% | [4] -36.4% | [5] -7.35% | [6] -1.5%

CCCNC(=O)NS(=O)(=O)c1ccc(Cl)cc1
inactive: [1] -4.15% and -5.15% | [2] 0.2% and -0.4% | [3] 4.2% and 1.6% | [4] 15.6% and -26.4% | [5] 11.7% and 23.1% | [6] 38.3% and -7.15%

CC(=O)CC(=O)NCC1CCC(CNC(=O)CC(C)=O)CC1 (stereo not given)
inactive: [1] -26.6% | [2] -33% | [3] -13.9% | [4] -1.45% | [5] -54.3% | [6] -48.8%

CC(C)N(CC(C)(C)O)C(=O)c1ccccc1
inactive: [1] -5.35% | [2] 11.7% | [3] 17.1% | [4] 6.1% | [5] -14.7% | [6] -8.4%

COc1ccc(/C=C2\N=C(N3CCCC(CO)C3)NC2=O)cc1 (stereo not given)
inactive: [1] -35.1% | [2] -2.4% | [3] 8.3% | [4] 1.9% | [5] -3.85% | [6] -34%

COC(=O)C1(CC(=O)c2c(C)[nH]c3ccccc23)NC(=S)NC(=O)C1C#N (stereo not given)
inactive: [1] -6.35% | [2] 14.7% | [3] -21.1% | [4] -5.15% | [5] -11.1% | [6] 26.4%

COc1cc(O)c(C(C)=O)c(O)c1
inactive: [1] 9.55% | [2] 16.2% | [3] 9.5% | [4] 16.8% | [5] 29.2% | [6] 18.5%

NC(=O)c1cncn1C1OCC(O)C(O)C1O (stereo not given)
inactive: [1] 10.2% | [2] 6.4% | [3] 3.85% | [4] -6.8% | [5] 3.1% | [6] -20.2%

CNc1cc([N+](=O)[O-])ccc1Br
inactive: [1] 10.2% | [2] 4.2% | [3] -1.1% | [4] -2.95% | [5] 7.5% | [6] -14.9%

O=C1CCCc2ccc3c(c21)CC1(Cc2cc4c(cc2C1)CCCC4)C3
inactive: [1] -22.6% | [2] 9.15% | [3] 34% | [4] -13.9% | [5] 32.4% | [6] -2.7%

C[C@]12CCC(=O)C=C1CC[C@H]1[C@@H]3CC[C@](O)(C(=O)CO)[C@@]3(C)CC(=O)[C@@]12SC(N)=O
inactive: [1] -4.6% | [2] 6.55% | [3] 3.9% | [4] 20.8% | [5] 6.1% | [6] -15.7%

N#CC(C(=O)/C(=N/Nc1nc(=S)[nH]n1N)C(C#N)c1ccccc1)c1ccccc1 (stereo not given)
inactive: [1] -23.8% | [2] -1.45% | [3] -30.8% | [4] 14.8% | [5] -19.1% | [6] -10.2%

CC(=O)OCC(C)(O)C#N (stereo not given)
inactive: [1] -19.8% | [2] -0.2% | [3] 11.3% | [4] 4.05% | [5] -5.35% | [6] -22.6%

Cn1c([N+](=O)[O-])cnc1CSc1nc(-c2ccccc2)no1
inactive: [1] 17.9% | [2] 1.8% | [3] 33.8% | [4] -1.1% | [5] 5.25% | [6] 33.1%

Fc1ccc2c(c1)-c1ccccc1C2
inactive: [1] -0.1% | [2] -14.6% | [3] -2.65% | [4] 4.95% | [5] -0.95% | [6] -19.6%

CCOc1c(N=Nc2cccc(Cl)c2)c(C)nn1C(N)=S
inactive: [1] 20.4% | [2] 3.35% | [3] 9.65% | [4] -25.1% | [5] -15.5% | [6] 19.4%

CSc1nc(SC)c2cnn(CC3CO3)c2n1 (stereo not given)
inactive: [1] 44.2% | [2] -15.2% | [3] 60.8% | [4] 11.1% | [5] -20.1% | [6] 39.5%

Clc1ccc(-c2c(C3=NCCCN3)nnn2-c2ccc(Cl)cc2)cc1
inactive: [1] -16.6% | [2] -17.9% | [3] -10.9% | [4] 11.7% | [5] -3.6% | [6] -25.7%

Cc1cc(=O)[nH]c(NNC(C#N)c2ccc(O)cc2)n1 (stereo not given)
inactive: [1] -26% | [2] -51.3% | [3] -48.4% | [4] -7.6% | [5] -18.6% | [6] -41.8%

NC(=O)N/N=C(/Cc1nc2ccc(C(=O)c3ccccc3)cc2[nH]c1=O)C(=O)Nc1ccc(C(F)(F)F)cc1[N+](=O)[O-]
inactive: [1] -7.85% | [2] 7.35% | [3] -7.85% | [4] 0.8% | [5] -33.6% | [6] 5.05%

N#CC1=C(NC(N)=O)CCCC1
inactive: [1] -0.7% | [2] 36.7% | [3] 10.7% | [4] 35.3% | [5] 10.1% | [6] 5.45%

Cc1cc(Cl)c(OCC(=O)O)cc1C
inactive: [1] -8.2% | [2] -9.45% | [3] -9.25% | [4] -8.3% | [5] -14.6% | [6] -1.9%

COC(=O)c1cc(Cl)ccc1OCC(=O)Nc1ccccc1
inactive: [1] -6.3% | [2] -2.5% | [3] 13.4% | [4] -8.2% | [5] -6.55% | [6] -29.1%

CCn1c(=O)n(Cc2ccccc2)c(=O)c2ccccc21
inactive: [1] 19.6% | [2] 8.95% | [3] 24.8% | [4] 10.8% | [5] -4.7% | [6] 30.3%

CCN(CC(COc1ccc2c(c1)[n+]([O-])nc(N)[n+]2[O-])OC(C)=O)C(C)=O (stereo not given)
inactive: [1] 42.9% | [2] 38.3% | [3] 41.5% | [4] 40.1% | [5] 25.4% | [6] 41.3%

c1cc(-c2ncc[nH]2)ccn1
inactive: [1] -6.9% | [2] -12.2% | [3] -4.25% | [4] -4.05% | [5] 6.1% | [6] -8.2%

C/C=C(/Br)C(=O)O
inactive: [1] -11.6% | [2] -6% | [3] -10.2% | [4] -53.5% | [5] -5.2% | [6] -12.9%

CC1C(c2ccccc2)OCCN1C(=S)Nc1ccccc1 (stereo not given)
inactive: [1] 34.9% | [2] 34.2% | [3] 45.6% | [4] -16.6% | [5] 35.2% | [6] 25.4%

Cc1ccc2ccc3ccccc3c2c1
inactive: [1] 46% | [2] 1.45% | [3] 9.2% | [4] 20.4% | [5] 17.9% | [6] 26.2%

CCOC(=O)/C(=C\c1ccccc1)c1ccccc1
inactive: [1] 7.15% | [2] 5.5% | [3] 9.65% | [4] 7.85% | [5] 27.1% | [6] -6.8%

O=C(c1ccccc1)c1ccc(NC(=O)C(F)(F)F)cc1
inactive: [1] 15.7% | [2] 5.9% | [3] 3.85% | [4] 4.75% | [5] -0.15% | [6] 18.9%

O=C1N(C2CCCCC2)C(/C=C/c2ccccc2)C1(c1ccccc1)c1ccccc1 (stereo not given)
inactive: [1] 22.4% | [2] 0.25% | [3] 3.65% | [4] 19.6% | [5] -6.05% | [6] 4.7%

C=C1N(c2cc3ccccc3o2)C(=O)OC12CCCCC2
inactive: [1] -37.5% | [2] -2.2% | [3] -8% | [4] 8.8% | [5] -2.55% | [6] 18.9%

CCOC(=O)c1[nH]cc(C(=O)O)c1C
inactive: [1] 15.3% | [2] 0.15% | [3] 6.05% | [4] -44.7% | [5] 1.25% | [6] 17.2%

CSc1nc(N)c(I)c(Cl)n1
inactive: [1] 7.8% | [2] 3.65% | [3] 6.9% | [4] 2.4% | [5] -14.6% | [6] -2.6%
